Test results as given in PubChem BioAssay (EPA / NIEHS).
The source made the active and inactive calls. How the source made its calls: active means hit-call score of the fitted dose curve at least 0.9, where 1 is the maximum; inactive means score below 0.9.

Test: CCTE_Padilla_ZF_Score.General: CCTE's 144 Hour Post-fertilization zebrafish Assay Score for General Malformation, Padilla Lab (AID 2284411)
Description: CCTE_Padilla_ZF_Phenotype_Score is a whole embryo, multiplexed assay using zebrafish ova exposed for 144 hours post fertilization on a 96-well plate.CCTE_Padilla_ZF_Score.General is one of one assay component(s) measured or calculated from the CCTE_Padilla_ZF_Phenotype_Score assay. It is designed to make measurements of zebrafish development as detected with brightfield microscopy of developing zebrafish embryos.Data from the assay component CCTE_Padilla_ZF_Score.General was analyzed into 1 assay endpoints. This assay endpoint, CCTE_Padilla_ZF_Score.General, was analyzed in the positive analysis fitting direction relative to DMSO as the negative control and baseline of activity. Using a type of viability reporter, gain-of-signal activity can be used to understand changes in developmentals as they relate to the whole embryo. To generalize the intended target to other relatable targets, this assay endpoint is annotated to the zebrafish development intended target family, where the subfamily is embryonic morphogenesis.
Zebrafish husbandry: Wild type adult zebrafish (Danio rerio; undefined outbred stock obtained from Aquatic Research Organisms, Hampton, NH, 03842) were housed in an AAALAC-approved animal facility at 28C with a 14:10 h light: dark cycle (lights on at 08:30 h). Adult fish (2-3 females per male; density = 15-20 adults per tank) were kept in one of several 9-liter (L) flow-through colony tanks (Aquaneering Inc., San Diego, CA). All adults in a colony tank were placed in a 2 L (static) breeding tank (Aquatic Habitats, Apopka, FL) one hour prior to light onset. Typically, adults from two to three colony tanks were mated on the same day. Two hours after light onset the adults were returned to the colony tank. All embryos were gathered from each breeder tank, pooled, and placed in a 28C water bath for 2 h, followed by two washes with 0.06% bleach (v/v) in 10% Hanks' Balanced Salt Solution (13.7 mM NaCl 0.54 mM KCl, 25 uM Na2HPO4, 130 uM CaCl2 100 um MgSO4 and 420 um NaHCO3,), hereafter referred to as Hanks' solution, for 5 min in order to remove any residual bacteria or fungi. Immediately following washing, the embryos were examined, and healthy embryos were separated from dead or unfertilized eggs and moved into fresh Hanks'. Chemical exposures: Zebrafish embryos were exposed in 96-well plates. Between 6- and 8-hours post fertilization (hpf), healthy embryos (with chorions) were transferred, one embryo per well, into 96 well (0.5 mL) microtiter plates (Cell Culture-Treated, Flat-Bottom Microplate 96 well [Corning Costar, Kennebunk, ME; Cat 09-761-145]) filled with 200 uL of Hanks' solution. A random number generator was used to assign the order in which the rows of embryos were plated in 96 well plates each week. After plating, the embryos were dosed with 0.8 uL of the chemical dosing solution then immediately sealed with AlumaSeal II (Excel Scientific Inc, Victorville, CA) to prevent volatilization of the chemicals, and then placed in a leakproof secondary container. These containers were placed in an incubator maintained on a 14:10 h light: dark cycle at 26C for rearing. On 5 dpf, live larvae were gently moved out of the plate with test chemicals and into a new 96 well mesh plate (Millipore Corp., Bedford, MA) with just the Hanks' solution. Once within the mesh well plate, the animals were rinsed with 400 uL of fresh Hanks' three times, and then the plates were covered with a non-adhesive material (Microseal A, BioRad, Hercules, CA), plate lid added, and then plate sides wrapped in Parafilm (PM992, Bermis Company, Neenah, WI), and returned to the incubator. […]

Row | Compound | outcome | AC50
1 | CCCOC(=O)c1ccccc1C(=O)OCCC | inactive | 
2 | Cc1ccc(OP(=O)(Oc2ccc(C)cc2)Oc2ccc(C)cc2)cc1 (tested in a mixture with another compound) |  | 2600 nM (active)
3 | CC(C)COP(=O)(OCC(C)C)OCC(C)C | inactive | 
4 | O=c1c2ccccc2c(=O)c2c1cc(Cl)c1[nH]c3c([nH]c12)c(Cl)cc1c(=O)c2ccccc2c(=O)c13 | inactive | 
5 | O=[N+]([O-])C=Cc1ccccc1 |  | 2310 nM (active)
6 | O=S(=O)(c1ccccc1)c1ccccc1 | inactive | 
7 | c1ccc(Nc2ccc3ccccc3c2)cc1 | inactive | 
8 | C=CC(=O)OCC(CC)CCCC (configuration not stated) | inactive | 
9 | C=COCCCl | inactive | 
10 | O=C1C=CC(=O)C=C1 | inactive | 
11 | O=C1C(Cl)=C(Cl)C(=O)C(Cl)=C1Cl | inactive | 
12 | CC(C)CCCCCCCOC(=O)c1ccccc1C(=O)OCCCCCCCC(C)C | inactive | 
